Screening results (PubChem BioAssay)
Rows were chosen to be rich in hits. Some 11% of all compounds tested hit in one or more screens of this group.
Pf growth 96h: inhibits malaria parasite growth, 96 h. P. falciparum luciferase reporter growth, 96 h. Potency, µM (top dose mostly 28.7 µM), hits mostly inhibitors. 320,000 compounds, 6.9% hits. AID 504834
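Compounds incubated with erythrocytes infected by luciferase-expressing P. falciparum (2% hematocrit, 0.05% parasitemia final) for 96 hours, 37 C in 5% CO2. Growth inhibition scored as decreased luciferase luminescence.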
AMA1-RON2 inh: inhibitors of Plasmodium falciparum AMA1-RON2 interaction; AlphaScreen AMA1-biotinylated RON2 peptide binding; Potency, µM (doses to about 58.2 µM), most hits filed as inhibitors; 360,000 compounds, 0.2% hits; AID 720542; further: nearly all actives have a fitted effect of over 45% in size
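AMA1 (3D7) with his tag at 25 nM final met compounds first, then biotinylated RON2 peptide at 25 nM; detection used donor plus acceptor beads, 10 µg/mL apiece, read by AlphaScreen after 30 min at room temperature.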
HCV inhibitor: blocks hepatitis C virus; Huh7.5.1 HCVcc-Cre infection, luciferase reporter, 44 h; Potency, µM (highest dose often 41.8 µM), most hits filed as inhibitors; 340,000 compounds, 3.4% hits; AID 651820
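Infectious HCV cell culture screen: compound-treated cells (1,000/well, pre-plated 4 h) are infected with HCVcc-Cre at roughly 0.5 moi and grown 44 h. Infection is quantified by luciferase signal after 15 min substrate incubation at room temperature.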
Pf growth 48h: P. falciparum growth inhibition at 48 hours (one generation). P. falciparum luciferase growth in erythrocytes, 48 h. Potency, µM (top dose mostly 28.7 µM), actives largely listed as inhibitors. 310,000 compounds, 5.9% hits
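Firefly luciferase activity from engineered P. falciparum reports growth; inhibitors lower the luminescent signal. Cultures contained 2% hematocrit erythrocytes at 0.1% final parasitemia.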
Of the large screens only hits and unclear results are named; the others gave an inactive call; ! = a repeat was not active. The call rests on the fitted dose curve; in most records, active means well fitted curve in the direction sought with a large enough effect; inconclusive means small, poorly fitted or top-dose-only effect, or another doubt; inactive means no such curve, though single readings can be large; an effect the other way counts as inactive or inconclusive.

Cc1ccc(C(=O)OCCN(C)Cc2ccccc2)cc1	none
O=C(COc1ccccc1F)NCC(c1ccco1)N1CCCC1 (stereo unspecified)	Pf growth 96h inconclusive, Pf growth 48h inconclusive
CCOC(=O)c1c(C)n(C)c2ccc(OCC(N)=O)cc12	Pf growth 96h 10µM
Cc1c(CCOC(=O)C23CC4CC(CC(C)(C4)C2)C3)sc[n+]1Cc1ccccc1	Pf growth 96h 11.7µM, Pf growth 48h 3.29µM
CC(C)n1cc(CN2CCCC(C(=O)Nc3cccc(-c4cc5ccccc5[nH]4)c3)C2)cn1 (stereo unspecified)	AMA1-RON2 inh inconclusive, HCV inhibitor 11µM, Pf growth 48h inconclusive
O=S(=O)(c1ccc(Br)cc1)c1nc(-c2ccco2)oc1NCC1CCCO1 (stereo unspecified)	none
CC(=O)Nc1cccc(OCC(O)Cn2cnc3ccccc32)c1 (stereo unspecified)	none
COc1cc2c(c(OC)c1OC)-c1ccc(SC)c(=O)cc1C(NC=O)CC2 (stereo unspecified)	none (no result: Pf growth 96h, Pf growth 48h)
CCCCNC(=O)c1[nH]c(=O)cnc1-c1ccccc1	none (no result: Pf growth 96h, HCV inhibitor, Pf growth 48h)
COc1ccc(C(=O)N/N=C/c2sc3ccccc3c2O)cc1	Pf growth 96h inconclusive, HCV inhibitor inconclusive, Pf growth 48h inconclusive
CCCc1cc(=O)oc2cc(C)cc(OC(C)C(=O)NCCCn3ccnc3)c12 (stereo unspecified)	Pf growth 96h 2.62µM, Pf growth 48h 4.15µM
Cc1cccc(N(C)S(=O)(=O)c2nnc(NC(=O)c3ccco3)s2)c1	Pf growth 96h inconclusive
O=C(NC1CCCC1)C(c1ccncc1)N(Cc1ccccc1)C(=O)Cc1cccs1 (stereo unspecified)	Pf growth 96h inconclusive, Pf growth 48h inconclusive
S=C(NCC1CCCO1)Nc1cccc(Cl)c1 (stereo unspecified)	none
Cc1[nH]c2ccccc2c1/C=N/Nc1nc(Nc2ccc(F)cc2)nc(N2CCOCC2)n1	Pf growth 96h 2.6µM, HCV inhibitor 8.9µM!, Pf growth 48h 4.1µM
O=C(O)c1cccnc1Cl	none
Cc1ccc(NC(=O)COc2ccc(Br)cc2CO)cc1	Pf growth 96h inconclusive, HCV inhibitor inconclusive (no result: Pf growth 48h)
CCCCC(CC)CNC(=O)C(=O)c1ccccc1NC(C)=O (stereo unspecified)	Pf growth 96h inconclusive, Pf growth 48h inconclusive
Cc1ccc(C)c(OCC(=O)Nc2cc(NC(=O)COc3cc(C)ccc3C)cc(C(=O)O)c2)c1	Pf growth 96h 8.3µM
CN1CCN(c2nc(-c3ccccc3O)nc3ccccc23)CC1	Pf growth 96h inconclusive, HCV inhibitor inconclusive, Pf growth 48h inconclusive
C/C(=N\NC(=O)C1CC1)c1ccccc1O	Pf growth 96h inconclusive
Cc1ccc(CNC(=O)c2ccc([N+](=O)[O-])o2)cc1	Pf growth 96h 8.28µM, HCV inhibitor inconclusive, Pf growth 48h inconclusive
COc1cc(NC(=O)c2ccco2)c(OC)cc1NC(=O)c1cc(OC)c(OC)c(OC)c1	Pf growth 96h 2.94µM, HCV inhibitor inconclusive, Pf growth 48h inconclusive
CCCC[C@@H](CNC)NC[C@H](Cc1ccc(O)cc1)NCCc1ccc(OCC)cc1	Pf growth 96h 0.928µM, HCV inhibitor inconclusive, Pf growth 48h 2.62µM
COc1ccc(C(C)(NC(C)=O)c2nc(-c3cccc(NC(C)=O)c3)cs2)cc1 (stereo unspecified)	none (no result: Pf growth 96h, HCV inhibitor, Pf growth 48h)
COc1ccc(C(=O)CCC(=O)N2CCN(c3ccc(C)cc3)C(C)C2)cc1 (stereo unspecified)	Pf growth 96h 9.28µM, HCV inhibitor inconclusive
COc1cccc(-c2ccc(NC(=O)C3CCCN(Cc4nccn4C)C3)cc2)c1 (stereo unspecified)	Pf growth 96h 13µM, HCV inhibitor inconclusive, Pf growth 48h inconclusive
O=C(CCc1ccccc1)N/N=C\c1cc2c(cc1Br)OCO2	Pf growth 96h inconclusive
CN(C)CCCN1c2ccccc2Sc2ccc(Cl)cc21	Pf growth 96h inconclusive, AMA1-RON2 inh inconclusive, HCV inhibitor inconclusive, Pf growth 48h 10µM
O=C(CSc1nc2ccccc2[nH]1)Nc1nc(-c2cccc(Br)c2)cs1	Pf growth 96h inconclusive
COc1ccc2nc(SCC(=O)NC3CCCC3)c(C)cc2c1	none
COc1cc(C(=O)NCC(c2cccs2)N2CCOCC2)ccc1OCc1ccc(Cl)cc1 (stereo unspecified)	none (no result: Pf growth 96h, HCV inhibitor, Pf growth 48h)
COC(=O)N/N=C/c1cccs1	Pf growth 96h inconclusive
CCOc1ncccc1C(=O)N(CC)CC(=O)NCc1ccc(Cl)cc1	none
Cc1ccc(C)c(NC(=O)CN(C)C(=O)c2ccc(-c3ccc(Cl)cc3)o2)c1	Pf growth 96h 13µM, HCV inhibitor inconclusive, Pf growth 48h 1.5µM
Cc1cc(Br)c(OCc2ccc(C(=O)N/N=C3\CC4CC=CC34)cc2)c(Br)c1 (stereo unspecified)	Pf growth 96h inconclusive, HCV inhibitor inconclusive, Pf growth 48h 10µM
O=C(/C=C1\NC2(CCCC2)Cc2ccccc21)N1CCOCC1	Pf growth 96h inconclusive, HCV inhibitor inconclusive, Pf growth 48h inconclusive
CC1CCN(C2CC(=O)N(c3ccc(Br)cc3Br)C2=O)CC1 (stereo unspecified)	none
O=C(N/N=C/c1cc(Br)ccc1O)c1ccccc1Cl	Pf growth 96h 9.3µM, HCV inhibitor inconclusive, Pf growth 48h inconclusive
Cn1nc(-c2ccc(C(=O)Nc3cccc(Cl)c3)cc2)c2ccccc2c1=O	Pf growth 96h 3.29µM (no result: Pf growth 48h)
O=C(N/N=C/c1ccc([N+](=O)[O-])s1)c1cccnc1	Pf growth 96h 2.94µM, HCV inhibitor 14.1µM, Pf growth 48h 9.28µM
COc1ccnc(N=CNOCc2ccc(C)cc2)c1C#N	none (no result: Pf growth 48h)
COc1ccc2nc(SCC(=O)Nc3cc(C)on3)[nH]c2c1	none (no result: Pf growth 48h)
COc1ccc(CCNC(=O)CSc2nn3c(=O)c(C)nnc3s2)cc1OC	Pf growth 96h 0.21µM, Pf growth 48h 5.2µM
CC/C(=C/c1sc2ccccc2[n+]1CC)SC	Pf growth 96h 1.65µM, HCV inhibitor inconclusive, Pf growth 48h inconclusive
CCc1[nH]nc2c1C1(CCN(C(=O)OCc3ccccc3)CC1)C(C#N)=C(N)O2	Pf growth 96h 0.19µM
COC(=O)c1ccc(NC(=O)C2CCCN2C(=O)OCc2ccccc2)cc1 (stereo unspecified)	Pf growth 96h 5.9µM
COC(=O)c1[nH]c2ccccc2c1NC(=O)CN1CCN(c2cccc(Cl)c2)CC1	HCV inhibitor inconclusive, Pf growth 48h 3.3µM
Cc1ccccc1-n1c(C)nnc1SCC(=O)N1CCc2ccccc2C1	Pf growth 96h inconclusive
